# Results taken from the supplement of paper PMC4466140.
# How the values were obtained:
# Experiment in all cases: SPOT peptide array binding signal intensity (averaged, normalized) (arbitrary units (background-subtracted, floor 0; scale differs between SH3 domains)); higher = stronger binding of the SH3 domain to the peptide
# AgAbp1 = target: AgAbp1
# Method in brief: (§1)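 Binding signal is given in arbitrary units that differ between domains and is the normalized, background-subtracted spot intensity averaged across replicates. Each GST-SH3 fusion from one of four yeast species was made in E. coli BL21(DE3), purified on glutathione Sepharose and incubated at 10 μg/ml overnight at 4°C on cellulose-bound synthetic 15-mer peptides in which cysteines were replaced by serines. Detection used anti-GST antibody, an HRP anti-mouse secondary and luminol, followed by imaging and Genespotter quantification.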
# AgBbc1 = target: AgBbc1
# Method in brief: as §1
# AgBem1-D1 = target: AgBem1-D1
# Method in brief: as §1
# AgBzz1-D1 = target: AgBzz1-D1
# Method in brief: as §1
# AgBzz1-D2 = target: AgBzz1-D2
# Method in brief: as §1
# AgCyk3 = target: AgCyk3
# Method in brief: as §1
# AgFus1 = target: AgFus1
# Method in brief: as §1
# AgHof1 = target: AgHof1
# Method in brief: as §1
# AgHse1 = target: AgHse1
# Method in brief: as §1
# AgLsb1 = target: AgLsb1
# Method in brief: as §1
# AgLsb4 = target: AgLsb4
# Method in brief: as §1
# AgMyo5 = target: AgMyo5
# Method in brief: as §1
# AgNbp2 = target: AgNbp2
# Method in brief: as §1
# AgRvs167 = target: AgRvs167
# Method in brief: as §1
# AgSho1 = target: AgSho1
# Method in brief: as §1
# AgSla1-D1-D2 = target: AgSla1-D1-D2
# Method in brief: as §1
# AgSla1-D3 = target: AgSla1-D3
# Method in brief: as §1
# CaAbp1-D1 = target: CaAbp1-D1
# Method in brief: as §1
# CaAbp1-D2 = target: CaAbp1-D2
# Method in brief: as §1
# CaBbc1 = target: CaBbc1
# Method in brief: as §1
# CaBem1-D1 = target: CaBem1-D1
# Method in brief: as §1
# CaBzz1-D1 = target: CaBzz1-D1
# Method in brief: as §1
# CaBzz1-D2 = target: CaBzz1-D2
# Method in brief: as §1
# CaCyk3 = target: CaCyk3
# Method in brief: as §1
# CaFus1 = target: CaFus1
# Method in brief: as §1
# CaHof1 = target: CaHof1
# Method in brief: as §1
# CaHse1 = target: CaHse1
# Method in brief: as §1
# CaLsb1 = target: CaLsb1
# Method in brief: as §1
# CaLsb4 = target: CaLsb4
# Method in brief: as §1
# CaMyo5 = target: CaMyo5
# Method in brief: as §1
# CaNbp2 = target: CaNbp2
# Method in brief: as §1
# CaRvs167 = target: CaRvs167
# Method in brief: as §1
# CaRvs167-3 = target: CaRvs167-3
# Method in brief: as §1
# CaSho1 = target: CaSho1
# Method in brief: as §1
# CaSla1-D1-D2 = target: CaSla1-D1-D2
# Method in brief: as §1
# CaSla1-D3 = target: CaSla1-D3
# Method in brief: as §1
# ScAbp1 = target: ScAbp1
# Method in brief: as §1
# ScBbc1 = target: ScBbc1
# Method in brief: as §1
# ScBem1-D1 = target: ScBem1-D1
# Method in brief: as §1
# ScBzz1-D1 = target: ScBzz1-D1
# Method in brief: as §1
# ScBzz1-D2 = target: ScBzz1-D2
# Method in brief: as §1
# ScCyk3 = target: ScCyk3
# Method in brief: as §1
# ScFus1 = target: ScFus1
# Method in brief: as §1
# ScHof1 = target: ScHof1
# Method in brief: as §1
# ScHse1 = target: ScHse1
# Method in brief: as §1
# ScLsb1 = target: ScLsb1
# Method in brief: as §1
# ScLsb2 = target: ScLsb2
# Method in brief: as §1
# ScLsb3 = target: ScLsb3
# Method in brief: as §1
# ScLsb4 = target: ScLsb4
# Method in brief: as §1
# ScMyo3 = target: ScMyo3
# Method in brief: as §1
# ScMyo5 = target: ScMyo5
# Method in brief: as §1
# ScNbp2 = target: ScNbp2
# Method in brief: as §1
# ScPex13 = target: ScPex13
# Method in brief: as §1
# ScRvs167 = target: ScRvs167
# Method in brief: as §1
# ScSho1 = target: ScSho1
# Method in brief: as §1
# ScSla1-D1-D2 = target: ScSla1-D1-D2
# Method in brief: as §1
# ScSla1-D3 = target: ScSla1-D3
# Method in brief: as §1
# SpAbp1-D1 = target: SpAbp1-D1
# Method in brief: as §1
# SpBbc1 = target: SpBbc1
# Method in brief: as §1
# SpBzz1-D1 = target: SpBzz1-D1
# Method in brief: as §1
# SpBzz1-D2 = target: SpBzz1-D2
# Method in brief: as §1
# SpCyk3 = target: SpCyk3
# Method in brief: as §1
# SpHof1 = target: SpHof1
# Method in brief: as §1
# SpHof1-2 = target: SpHof1-2
# Method in brief: as §1
# SpHof1-3 = target: SpHof1-3
# Method in brief: as §1
# SpHse1 = target: SpHse1
# Method in brief: as §1
# SpLsb1 = target: SpLsb1
# Method in brief: as §1
# SpLsb4 = target: SpLsb4
# Method in brief: as §1
# SpMyo1 = target: SpMyo1
# Method in brief: as §1
# SpNbp2 = target: SpNbp2
# Method in brief: as §1
# SpPex13 = target: SpPex13
# Method in brief: as §1
# SpRvs167 = target: SpRvs167
# Method in brief: as §1
# SpSla1-D1-D2 = target: SpSla1-D1-D2
# Method in brief: as §1
# SpSla1-D3 = target: SpSla1-D3
# Method in brief: as §1
binder,measurement,setting,value
VATSTSPKLPPRGKQ,SPOT peptide array binding signal intensity,AgAbp1,3
same,SPOT peptide array binding signal intensity,AgBbc1,548
same,SPOT peptide array binding signal intensity,AgBem1-D1,8.5
same,SPOT peptide array binding signal intensity,AgBzz1-D1,84
same,SPOT peptide array binding signal intensity,AgBzz1-D2,100
same,SPOT peptide array binding signal intensity,AgCyk3,≤ 0
same,SPOT peptide array binding signal intensity,AgFus1,5
same,SPOT peptide array binding signal intensity,AgHof1,9.5
same,SPOT peptide array binding signal intensity,AgHse1,24
same,SPOT peptide array binding signal intensity,AgLsb1,290
same,SPOT peptide array binding signal intensity,AgLsb4,4510
same,SPOT peptide array binding signal intensity,AgMyo5,≤ 0
same,SPOT peptide array binding signal intensity,AgNbp2,4
same,SPOT peptide array binding signal intensity,AgRvs167,745
same,SPOT peptide array binding signal intensity,AgSho1,18
same,SPOT peptide array binding signal intensity,AgSla1-D1-D2,3.5
same,SPOT peptide array binding signal intensity,AgSla1-D3,1.5
same,SPOT peptide array binding signal intensity,CaAbp1-D1,87
same,SPOT peptide array binding signal intensity,CaAbp1-D2,79.5
same,SPOT peptide array binding signal intensity,CaBbc1,521
same,SPOT peptide array binding signal intensity,CaBem1-D1,19.5
same,SPOT peptide array binding signal intensity,CaBzz1-D1,93
same,SPOT peptide array binding signal intensity,CaBzz1-D2,96.5
same,SPOT peptide array binding signal intensity,CaCyk3,≤ 0
same,SPOT peptide array binding signal intensity,CaFus1,80
same,SPOT peptide array binding signal intensity,CaHof1,0.5
same,SPOT peptide array binding signal intensity,CaHse1,37
same,SPOT peptide array binding signal intensity,CaLsb1,1
same,SPOT peptide array binding signal intensity,CaLsb4,3500
same,SPOT peptide array binding signal intensity,CaMyo5,4.75
same,SPOT peptide array binding signal intensity,CaNbp2,2
same,SPOT peptide array binding signal intensity,CaRvs167,1970
same,SPOT peptide array binding signal intensity,CaRvs167-3,≤ 0
same,SPOT peptide array binding signal intensity,CaSho1,13
same,SPOT peptide array binding signal intensity,CaSla1-D1-D2,32
same,SPOT peptide array binding signal intensity,CaSla1-D3,≤ 0
same,SPOT peptide array binding signal intensity,ScAbp1,21.5
same,SPOT peptide array binding signal intensity,ScBbc1,18.8
same,SPOT peptide array binding signal intensity,ScBem1-D1,≤ 0
same,SPOT peptide array binding signal intensity,ScBzz1-D1,61.5
same,SPOT peptide array binding signal intensity,ScBzz1-D2,17.5
same,SPOT peptide array binding signal intensity,ScCyk3,≤ 0
same,SPOT peptide array binding signal intensity,ScFus1,2.5
same,SPOT peptide array binding signal intensity,ScHof1,3.25
same,SPOT peptide array binding signal intensity,ScHse1,3
same,SPOT peptide array binding signal intensity,ScLsb1,268
same,SPOT peptide array binding signal intensity,ScLsb2,31
same,SPOT peptide array binding signal intensity,ScLsb3,6600
same,SPOT peptide array binding signal intensity,ScLsb4,3830
same,SPOT peptide array binding signal intensity,ScMyo3,≤ 0
same,SPOT peptide array binding signal intensity,ScMyo5,3.25
same,SPOT peptide array binding signal intensity,ScNbp2,5
same,SPOT peptide array binding signal intensity,ScPex13,882
same,SPOT peptide array binding signal intensity,ScRvs167,2350
same,SPOT peptide array binding signal intensity,ScSho1,40.5
same,SPOT peptide array binding signal intensity,ScSla1-D1-D2,17
same,SPOT peptide array binding signal intensity,ScSla1-D3,≤ 0
same,SPOT peptide array binding signal intensity,SpAbp1-D1,97
same,SPOT peptide array binding signal intensity,SpBbc1,0.25
same,SPOT peptide array binding signal intensity,SpBzz1-D1,286
same,SPOT peptide array binding signal intensity,SpBzz1-D2,≤ 0
same,SPOT peptide array binding signal intensity,SpCyk3,≤ 0
same,SPOT peptide array binding signal intensity,SpHof1,1.25
same,SPOT peptide array binding signal intensity,SpHof1-2,0.5
same,SPOT peptide array binding signal intensity,SpHof1-3,61.2
same,SPOT peptide array binding signal intensity,SpHse1,0.5
same,SPOT peptide array binding signal intensity,SpLsb1,623
same,SPOT peptide array binding signal intensity,SpLsb4,6830
same,SPOT peptide array binding signal intensity,SpMyo1,≤ 0
same,SPOT peptide array binding signal intensity,SpNbp2,≤ 0
same,SPOT peptide array binding signal intensity,SpPex13,2
same,SPOT peptide array binding signal intensity,SpRvs167,3730
same,SPOT peptide array binding signal intensity,SpSla1-D1-D2,2
same,SPOT peptide array binding signal intensity,SpSla1-D3,≤ 0
